Here are results for eight molecules from PubChem BioAssay (NCI).

What all share (assay): NCI-60 one-dose screen, 48 h (100 = growth as untreated, 0 = no growth, -100 = all killed)
Common to all, as to settings: 10 µM unless noted

Test [1] concerns SK-MEL-2 melanoma.
Test [2] has as its system EKVX NSCLC.
The subject of test [3] is SN12C renal.
Test [4] has as its system UO-31 renal.
The test system of test [5] is TK-10 renal.
Test [6] has as its system ACHN renal.
The subject of test [7] is CAKI-1 renal.
Test [8] has as its system A498 renal.
For test [9], the system named is CCRF-CEM leukemia.
In test [10] the test system is RPMI-8226 leukemia.
Test [11] concerns OVCAR-8 ovarian.
The test system of test [12] is OVCAR-5 ovarian.
Test [13] concerns OVCAR-4 ovarian.
The subject of test [14] is SK-OV-3 ovarian.
Test [15] has as its system IGROV1 ovarian.
Test [16] deals with OVCAR-3 ovarian.
Test [17] concerns HS 578T breast.
In test [18] the test system is NCI/ADR-RES ovarian.
Test [19] has as its system SR leukemia.

This is part of a sample that, as a whole, favours compounds with a hit. Of some 83,000 tested, about 20% had one in any assay.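 96-well plates, one dose, 48 hours. Percent growth reported; active if below 10.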 Values without a mark were called inactive. Active and inactive are the calls of the source.

`Nc1cc2c3c(cccc3c1)C(=O)N(CCN1CCCC1)C2=O`: the growth in test [1] was 60.2%; in test [2], 73%; in test [3], 31.9%; in [4], 13.5%; in [5], 105%; in test [6], 4.18% (active). The growth in [7] is 7.81% (active); in test [8] it was 0.673% (active); in test [9], 28.7%; in test [10], 7.72% (active); in test [11], 34.4%; in [12], 65.6%. In addition, the growth in test [13] is 49.2%; in test [14], 36.9%; in [15] it was 8.96% (active); in test [16], 49.9%; in [17] it was 35.2%; in [18] it was 35.1%.
Regarding `CCCCCc1nc2c(c3c1CCCC3)CCCC2`, the growth is 80% in [1]; 77.1% in test [2]; 93.3% in test [3]; 47% in [4]; 77.2% in test [5]; 82.9% in [6]. Besides, the growth is 60.9% in test [7]; 84.3% in test [8]; 59.9% in [9]; 31.8% in test [19]; 59.8% in [11]; 67.2% in [12]. Further, the growth in test [13] was 70.7%; in [14], 80.7%; in [15], 61.7%; in test [16], 69.8%; in test [17], 65%; in [18], 48.3%.
Turning to `O=[N+]([O-])c1ccc(Sc2cccc[n+]2[O-])c2nonc12`, the growth in [1] was 92.9%; in test [2] it was 98.2%; in test [3], 93.6%; in test [4] it was 49.1%; in test [5], 133%; in [6], 95.4%. The growth in [7] was 102%; in [8], 113%; in [9] it was -18.8% (active); in [10], -12.2% (active); in test [11], 82.5%; in test [12], 120%. Moreover, the growth is 40.9% in test [13]; 108% in test [14]; 6.59% (active) in test [15]; -8.18% (active) in test [16]; 24.8% in [17]; 84.8% in test [18].
Consider `COc1ccc(-c2ccc3c(c2)sc2nc(-c4ccc(F)cc4)cn23)cc1`, for which the growth in test [1] was 73.4%; in test [2], 82.6%; in [3], 87.9%; in test [4], 81%; in test [5], 75.6%; in test [6] it was 92.9%. In addition, the growth is 100% in test [7]; 76.8% in [8]; 98.8% in test [9]; 76.7% in test [10]; 68.5% in [11]; 70.7% in [12]. The growth in test [13] was 73.6%; in [14], 84.2%; in test [15] it was 100%; in test [16] it was 88%; in test [17] it was 99.2%; in [18] it was 85.5%.
On to `Oc1ccc(CN2CCC(N3CCOCC3)CC2)c2cccnc12`, for which the growth is -6.57% (active) in test [1]; 59.4% in [2]; 11.8% in test [3]; 14.5% in test [4]; 30.6% in [5]; 12.8% in test [6]. Moreover, the growth in test [7] is 43.2%; in [8], 71.1%; in test [9], 22.4%; in test [10] it was 7.8% (active); in test [11] it was 19%; in test [12], 48.8%. Moreover, the growth in test [13] is 30.9%; in test [14], 36.1%; in [15], 34.9%; in test [16], 29.9%; in test [17], 24.4%; in test [18], 48.3%.
Take `O=C(N=c1oc2ccccc2cc1-c1cc2ccccc2[nH]1)c1ccc(Cl)cc1`: the growth in test [1] is 101%; in test [2], 38.9%; in [3], 80.3%; in test [4] it was 54.5%; in [5], 53.1%; in test [6] it was 6.82% (active). Moreover, the growth was 56.2% in [7]; 69.6% in test [8]; 24.7% in test [9]; 38.5% in test [10]; 50.5% in test [11]; 89.3% in test [12]. In addition, the growth in test [13] was 57.7%; in test [14] it was 57.3%; in [15], 29.7%; in test [16], 50.5%; in test [17], 63.3%; in [18] it was 38.6%.
For `Cc1cc(NCc2cc(Nc3ccnc4cc(Cl)ccc34)ccc2F)nc(Cl)n1`, the growth in test [1] is 54.6%; in test [2], 39.4%; in test [3] it was 37.2%; in [4], 30%; in [5], 38.1%; in test [6] it was 46.6%. The growth in test [7] is 56.5%; in [8], 41.3%; in test [9], 42.8%; in [10] it was 29.6%; in test [11], 35.9%; in [12], 74.2%. Moreover, the growth in test [13] was 34%; in [14], 70.2%; in test [15], 57%; in [16] it was 57.2%; in test [17], 57.7%; in [18], 35.7%.
On to `O=C(NCCCNc1cc(-c2cn(-c3ccccc3)nc2-c2cccc(O)c2)ccn1)c1cccc(O)c1`, for which the growth in test [1] was 83.5%; in [2], 71.4%; in test [3], 76.6%; in [4], 85.8%; in test [5] it was 115%; in test [6] it was 89.4%. The growth in [7] is 98.4%; in [8] it was 102%; in [9], 40.5%; in test [19], -9.11% (active); in test [11], 40.9%; in test [12], 107%. In addition, the growth in [13] is 67.8%; in test [14], 69.3%; in test [15], 84.5%; in test [16] it was 58.3%; in test [17] it was 34.2%; in test [18], 95%.
